# BJeLR viability – MLPCN primary cell-based screen for lethality selective to Ras in HRASV12 cells; BJeLR (HRASV12) viability, CellTiter-Glo ATP luminescence, 48 h; inhibition, % (no concentration beside the values); 300,000 compounds, 0.17% hits; in the data active means inhibition above about 50%
# PrP 5UTR inh – inhibition of PrP 5' UTR reporter expression | inhibition, % (no concentration beside the values) | AID 488862, 2010 | 340,000 compounds, 0.35% hits | cell-based PrP 5' UTR mRNA reporter, plate reader; in the data active means inhibition above about 52%; further: 0 = median of the neutral control wells
# MazF activator – activators of E. coli MazEF toxin-antitoxin RNase, primary screen, biochemical, fluorescence, uHTS; Endoribonuclease toxin MazF (Escherichia coli (strain K12)), P0AE70; FAM/BHQ RNA-DNA oligo cleavage fluorescence, 5 h; activation, % at 20 µM; 350,000 compounds, 0.32% hits; in the data active means activation above about 50%
# Target sequence (P0AE70 whole entry, looked up): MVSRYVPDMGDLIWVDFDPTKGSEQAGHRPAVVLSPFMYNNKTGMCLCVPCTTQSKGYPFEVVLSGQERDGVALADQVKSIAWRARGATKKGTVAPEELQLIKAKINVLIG
# DUSP3 inh – VHR1 phosphatase inhibitors, primary screen, biochemical, absorbance, uHTS; Dual specificity protein phosphatase 3 (Homo sapiens), P51452; recombinant VHR phosphatase, pNPP absorbance; inhibition, % at 13.3 µM; 290,000 compounds, 0.52% hits; AID 1654, 2009; in the data active means inhibition above about 50%
# Target sequence (P51452 whole entry, looked up): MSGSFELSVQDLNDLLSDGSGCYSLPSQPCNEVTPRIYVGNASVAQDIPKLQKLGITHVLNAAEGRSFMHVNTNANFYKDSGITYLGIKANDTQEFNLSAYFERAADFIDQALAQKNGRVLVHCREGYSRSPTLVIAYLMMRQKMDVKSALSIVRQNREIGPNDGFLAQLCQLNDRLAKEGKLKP
# PfHsp40 rescue – rescue of yeast from PfHsp40 toxicity, primary screen, S. cerevisiae, ATP luminescence; S. cerevisiae expressing PfHsp40, growth rescue; growth rescue, % at 12.5 µM; 340,000 compounds, 0.68% hits; in the data active means growth rescue above about 28%, passing the limit was not always enough;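 further: yeast W303a lacking pdr1 and pdr3 grown in galactose medium; growth measured after three days at 30 °C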
# PrPC TRFRET – inhibitors of human cell surface prion protein PrPC, primary screen, cell-based, TR-FRET. TR-FRET read-out. inhibition, % at 13.8 µM. Major prion protein (Homo sapiens), P04156. 370,000 compounds, 0.43% hits; in the data active means inhibition above about 24%; further: 0% = median of the test wells and 100% = reference compound wells
# Numbers without * were called inactive; ? = inconclusive; / = not tested or not shown; + = active, no number; ! = not active in a repeat. Compounds with a hit are over-represented: about 2.1% of the library has one in this group of screens.
SMILES,BJeLR viability,PrP 5UTR inh,MazF activator,DUSP3 inh,PfHsp40 rescue,PrPC TRFRET
COc1ccccc1NC(=O)C(=N\O)/C(C)=N/O,0.9,-12.7,-3.9,-1.5,-0.7,9.9
CC12CN3CC(C)(CN(C1)C3c1ccccc1F)C2 (stereo not drawn),-11.1,-3.9,-3.6,17.9,60.9*,-4.8
CC(Sc1ccc(Cl)cc1)C(=O)NCC(c1ccco1)N1CCCCC1 (stereo not drawn),2.6,-17.1,-1.9,/,34.5*,-3.9
COc1ccc(-c2cc(C(F)(F)F)c3c(N)c(C(=O)NCCSC)sc3n2)cc1,-6.1,-14.9,617.6*,53.9*,3.9,-4.4
O=C(NNC(=O)c1cc(Cl)ccc1O)c1cccc(S(=O)(=O)N2CCOCC2)c1,4.8,-23.0,3.7,/,474.8*,-1.1
c1ccc(Nc2ccccn2)cc1,0.6,-27.9,2.5,12.9,-0.7,-4.2
COc1ccc(S(=O)(=O)NC2CC3CCC2C3)cc1Br (stereo not drawn),-6.4,-18.5,6.3,-3.2,80.9*,7.6
CN(CC1COc2ccccc2O1)C(=O)c1cccc(S(=O)(=O)N2CCCC2)c1 (stereo not drawn),/,5.5,2.8,/,-0.1,3.4
O=C(O)c1ccc(Nc2nc(-c3cccnc3)cs2)cc1,-4.5,-39.3,3.5,53.0*,-0.7,1.1
COc1ccc(CC(=O)Nc2ccc(S(=O)(=O)NC(C)C)cc2)cc1,14.1,-6.1,2.5,-3.8,0.2,4.6
CC1CCCCN1CCCNC(=O)c1nn(C)c2c1CS(=O)(=O)c1ccccc1-2 (stereo not drawn),3.6,-11.3,3.6,59.1*,3.6,-4.4
COc1ccc(NC(=O)Nc2cccc3[nH]c([C@@H]4O[C@H](CO)[C@@H](O)[C@H](O)[C@H]4O)nc23)cc1OC1CCCC1,/,/,/,/,/,6.0
CCOC(=O)/C(=N\Nc1ccccc1[N+](=O)[O-])c1csc(N)n1,-3.8,-26.1,10.3,21.5,0.8,-21.7
CCc1nc2ccc(C(=O)N3CCN(C(=O)c4ccco4)CC3)cn2c1N(CC)Cc1cccc(Br)c1,/,/,/,/,/,5.3
O=C(O)Cn1nnc(-c2ccccc2)c1COc1ccccc1,/,/,/,/,/,4.8
COc1ccc(S(=O)(=O)N(C)CC(=O)N2CCCCC2)cc1Cl,1.1,-1.3,1.3,-7.5,-1.0,4.3
CN(C)c1ccc(C(=O)/C=C/c2ccccc2)cc1,-8.8,-120.1,458.9*,18.1,4.3,5.8
O=C(C=Cc1cccc(O)c1)c1ccccc1O,/,-50.1,-10.2,/,383.0*,-0.6
CC1CCCCN1CCCNc1ccc(C(CC(N)=O)NC(=O)Cc2ccc(Br)cc2)cc1[N+](=O)[O-] (stereo not drawn),1.2,-3.9,8.4,28.3,-1.4,-26.6
CNC(=S)N/N=C/c1ccc(-c2ccc(C(=O)O)cc2)o1,51.5*,9.2,-3.7,1.4,-1.1,-7.0
OC(c1ccc(F)c(F)c1)c1nc(-c2cccc3cccnc23)cs1 (stereo not drawn),/,/,/,/,/,-6.9
COc1ccccc1C1CCN(C(=O)c2ccc(Cl)cc2)CC1,6.4,-10.9,-3.7,5.2,198.9*,1.4
Fc1ccc(CCNC(=S)Nc2ccc(F)c(Cl)c2)cc1,-3.2,-42.0,9.7,31.2,112.7*,4.7
CCCC(=O)NC(c1ccccc1)c1ccc2cccnc2c1O (stereo not drawn),26.1,19.5,8.0,13.9,?,23.4
O=C(Nc1ccccc1)n1ccc2ccc(-c3ccc4cc[nH]c4c3)cc21,/,/,/,/,/,2.8
SMILES,BJeLR viability,PrP 5UTR inh,MazF activator,DUSP3 inh,PfHsp40 rescue,PrPC TRFRET
CC1(Oc2cnc(Cl)c3ccccc23)CCN(Cc2ccc(OC(F)(F)F)cc2)C1 (stereo not drawn),/,/,/,/,/,-2.4
CC[C@]12c3[nH]c4cc(-c5ccco5)ccc4c3CCN1C(=O)[C@@H](CC(=O)NCCCN(C)C)C[C@@H]2C(=O)N1CCN(C(=O)c2ccco2)CC1,/,-31.2,53.1*,/,0.3,3.6
CC1(C)Cc2cccc(OCC(=O)NCc3ccccc3F)c2O1,/,-5.3,9.2,/,-1.2,-6.1
CCOC(=O)c1c(S(=O)(=O)NCCCc2ccco2)c(C)n(C)c1C,-4.7,-26.4,1.0,51.3*,-0.7,-3.1
COc1ccc(OC)c(Nc2nc(N)nc(CCl)n2)c1,120.5*,-25.4,8.4,27.1,0.3,4.0
C[C@@H]1C=CC(=O)O[C@@H]1c1ccc(C(F)(F)F)cc1,92.2*,/,/,25.1,/,/
CCOC(=O)c1c(S(=O)(=O)N(C)Cc2ccccc2)c(C)n(C)c1C,0.5,-6.4,0.6,57.7*,0.6,0.4
O=C(CCCCCn1c(=S)[nH]c2ccc(Br)cc2c1=O)NCC1CCCO1 (stereo not drawn),-7.3,-13.0,6.6,15.8,-0.7,-0.9
COc1ccc(C(=O)NCc2cnn(C)c2)cc1OC1CCN(C(C)C)CC1,-2.3,3.2,5.1,-25.6,0.0,-3.7
Cn1cc(C=C2C(=O)NC(=O)NC2=O)c2ccccc21,12.1,-2.8,+,22.5,-0.4,-3.5
Cc1ccc(N/C(N)=N/c2nc(C)cc(N3CCCCC3)n2)c(C)c1,12.2,-8.1,9.6,5.3,0.9,45.1*
CCOc1ccc(NC(=O)CN2C(=O)NC(C)(c3ccc4c(c3)OCCCO4)C2=O)cc1OCC (stereo not drawn),/,-10.5,4.4,/,0.0,-3.9
CCCS(=O)(=O)NC(=O)C1(C)CCN(C(=O)c2ccc3c(c2)OCO3)C1 (stereo not drawn),/,/,/,/,/,-6.8
O=C(Cn1cc(C(=O)C(F)(F)F)c2ccccc21)N1CCOCC1,-3.9,-22.5,7.1,14.9,47.9*,1.1
C[C@@]12C(=O)Nc3ccc(F)cc3C(=O)N1[C@H]1c3ccccc3OC[C@@H]1[C@@H]2c1ccccc1,/,-1.2,-4.4,/,138.4*,/
Cc1ccc(S(=O)(=O)NCCC(C)C)cc1[N+](=O)[O-],-2.9,-7.6,8.9,-7.9,2.2,-8.0
CC/C(C)=N/NS(=O)(=O)c1ccc(C)c([N+](=O)[O-])c1,0.8,-9.1,121.9*,19.1,0.0,-5.8
CC(=O)c1c2c3c(cccc3n(C)c1=O)C(=O)c1ccccc1-2,-4.0,/,19.2,53.9*,/,/
